HEK293 tox: cytotoxicity in counter-screen for GLP-1R inverse agonists. hit rate 0.13% among 410,000. HEK293 cAMP-luciferase reporter cells, luminescence, 24 h. Potency, µM (series often up to 38.3 µM), most hits filed as inhibitors;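 further: loss of luciferase light is scored as toxicity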
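1536-well qHTS counterscreen of the MLSMR; 200 cells/uL, 12 h pre-incubation, 23 nL cpd, 24 h at 37 deg C 5% CO2, luciferase detection reagent, 12 min RT, luminescence. Inhibition = undesired.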
GLP1R ag: activates the human GLP-1 receptor | P43220 | HEK293 GLP-1R CRE-luciferase, luminescence, 4-6 h; cells express a hypersensitive GLP-1R form | Potency, µM (highest dose often 45.6 µM), actives largely listed as activators | hit rate 0.007% among 380,000
Target sequence (P43220 whole entry, looked up): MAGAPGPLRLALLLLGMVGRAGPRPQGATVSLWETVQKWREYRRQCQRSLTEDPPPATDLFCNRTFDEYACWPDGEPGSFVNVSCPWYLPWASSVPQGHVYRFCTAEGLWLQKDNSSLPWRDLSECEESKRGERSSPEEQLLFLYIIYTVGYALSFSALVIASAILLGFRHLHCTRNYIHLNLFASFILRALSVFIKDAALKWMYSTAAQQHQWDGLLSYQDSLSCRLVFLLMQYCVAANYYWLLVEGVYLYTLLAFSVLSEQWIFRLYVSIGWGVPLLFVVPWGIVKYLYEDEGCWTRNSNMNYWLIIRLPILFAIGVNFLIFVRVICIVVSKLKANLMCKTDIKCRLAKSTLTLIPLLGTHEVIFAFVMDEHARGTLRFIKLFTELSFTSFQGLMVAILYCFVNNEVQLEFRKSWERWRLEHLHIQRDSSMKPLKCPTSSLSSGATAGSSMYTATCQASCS
GLP-1R inv ag: inverse agonists of human GLP-1 receptor; hit rate 1.6% among 410,000; P43220; HEK293 GLP-1R CRE-luciferase, luminescence, 24 h; GLP-1R form is constitutively active; Potency, µM (top dose mostly 38.3 µM), actives largely listed as inhibitors; further: nearly all actives have a fitted effect of over 55% in size
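GLP-1R inverse agonism mode: basal reporter luminescence in engineered HEK293 cells measured after one day of compound exposure at 37 deg C, with a 12 min room-temperature detection step.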
Mito fusion yeast: blocks mitochondrial division or promotes mitochondrial fusion. S. cerevisiae fusion-defective mutant growth rescue, CellTiterGlo 48 h. Potency, µM (doses to about 46.1 µM), most hits filed as activators. hit rate 0.23% among 320,000; further: nearly all actives have a fitted effect of over 45% in size
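Read-out: ATP-based luminescence (CellTiterGlo, 10 min ambient) reporting growth of fusion-defective ts yeast after 48 hours at 37C on glycerol/ethanol YPEG medium in the presence of compound.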
BRCA1 expr up: activators of BRCA1 expression | MCF7-BRCA1-FFLuc reporter, luminescence, 48 h; response scale: scaled: vehicle 0%, 10 µM genistein 100% | hit rate 1.1% among 380,000 | Potency, µM (doses to about 46.1 µM), hits mostly activators; further: nearly all actives have a fitted effect of over 80% in size
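Luminescence from a BRCA1-driven firefly luciferase in MCF7 cells was read after 48 h compound exposure at 37 C. Data normalized against DMSO and a 10microM genistein activation control, then curve-fitted across the titration.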
Numbers stand for hits. The list is not random: actives were taken first. Their share in the collection is about 2.8%. The call rests on the fitted dose curve; in most records, active means well fitted curve in the direction sought with a large enough effect; inconclusive means small, poorly fitted or top-dose-only effect, or another doubt; inactive means no such curve, though single readings can be large; an effect the other way counts as inactive or inconclusive.

CC1OC(OCC2OC(Oc3c(-c4ccc(OCCO)c(OCCO)c4)oc4cc(OCCO)cc(O)c4c3=O)C(O)C(O)C2O)[C@@H](O)C(O)C1O (some centres undefined) was read as GLP1R ag inactive.
For COc1ccc(C2NN=C(c3ccc(C)cc3)S2)cc1 (centres undefined) the results were HEK293 tox inactive, GLP1R ag inactive, GLP-1R inv ag inactive, Mito fusion yeast inactive and BRCA1 expr up 1.78µM.
`CCN(CC)c1nc(C)nc2c1cnn2CCc1ccccc1` gave HEK293 tox inactive, GLP1R ag inactive, GLP-1R inv ag inactive, Mito fusion yeast inactive and BRCA1 expr up 8.9µM.
Screening CC(C)[C@H](NC(=O)[C@@H]1Cc2c([nH]c3ccccc23)C2c3ccccc3C(=O)N21)C(=O)NCC1CCCO1 (some centres undefined) returned HEK293 tox inactive, GLP1R ag inactive, GLP-1R inv ag inactive, Mito fusion yeast inactive and BRCA1 expr up inactive.
Screening Cc1cc(C)c(S(=O)(=O)N2CCN(C(=O)C3COc4ccccc4O3)CC2)c(C)c1 (centres undefined) returned HEK293 tox inactive, GLP1R ag inactive, GLP-1R inv ag 10µM, Mito fusion yeast inconclusive and BRCA1 expr up inactive.
`COc1ccc2cc(C(=O)N3CCN(C)CC3)[nH]c2c1` gave HEK293 tox inactive, GLP1R ag inactive, GLP-1R inv ag inconclusive, Mito fusion yeast inactive and BRCA1 expr up inactive.
For Cn1ccnc1SCC(=O)c1ccc(OC(F)F)cc1 the results were HEK293 tox inactive, GLP1R ag inactive, GLP-1R inv ag inactive, Mito fusion yeast inactive and BRCA1 expr up inconclusive.
`CN1CCN(CCNC(=O)c2ccc3nc(-c4ccc(F)cc4)c(-c4ccc(F)cc4)nc3c2)CC1` gave HEK293 tox inconclusive, GLP1R ag inactive, GLP-1R inv ag 5.6µM, Mito fusion yeast inactive and BRCA1 expr up inactive.
For O=C(NCC1CCCCC1)c1ccco1 the results were HEK293 tox inactive, GLP1R ag inactive, GLP-1R inv ag inactive, Mito fusion yeast inactive and BRCA1 expr up inactive.
For Fc1ccccc1N1CCN(C(c2ccccn2)c2nnnn2C2CCCCC2)CC1 (centres undefined) the results were HEK293 tox inconclusive, GLP1R ag inactive, GLP-1R inv ag inactive, Mito fusion yeast 12.6µM and BRCA1 expr up inactive.
`O=C(CNS(=O)(=O)c1ccc(Br)cc1)NC1CCCC1` gave HEK293 tox inactive, GLP1R ag inactive, GLP-1R inv ag inactive, Mito fusion yeast inactive and BRCA1 expr up inactive.
`Cc1nc2ccccc2nc1N/N=C/c1ccc(O)cc1` gave HEK293 tox inactive, GLP1R ag inactive, GLP-1R inv ag inactive, Mito fusion yeast inactive and BRCA1 expr up 7.94µM.
Screening Nc1ccc(C=C2C=Cc3ccccc32)cc1 returned HEK293 tox inactive, GLP1R ag inactive, GLP-1R inv ag inconclusive and BRCA1 expr up inactive.
C(=NOCc1ccccc1)c1ccccn1 was read as HEK293 tox inactive, GLP1R ag inactive, GLP-1R inv ag inconclusive and BRCA1 expr up 10µM.
COc1cccc(/C=N/NC(=O)c2[nH]nc3c2CCc2ccccc2-3)c1 was read as HEK293 tox inconclusive, GLP1R ag inactive, GLP-1R inv ag inconclusive, Mito fusion yeast inactive and BRCA1 expr up inactive.
Screening Cc1nn(-c2ccc(C(=O)Nc3nnc(C4CC4)s3)cc2)c(C)c1Cl returned HEK293 tox inactive, GLP1R ag inactive, GLP-1R inv ag inactive, Mito fusion yeast inactive and BRCA1 expr up inactive.
Screening CCCNS(=O)(=O)c1ccc(OCC(=O)N2CCN(c3ccccc3)CC2)cc1 returned HEK293 tox inactive, GLP1R ag inactive, GLP-1R inv ag inactive, Mito fusion yeast inactive and BRCA1 expr up inactive.
For O=C(NCCc1ccccc1)C1CCCN(c2nc3ccccc3s2)C1 (centres undefined) the results were HEK293 tox inactive, GLP1R ag inactive, GLP-1R inv ag 10µM, Mito fusion yeast inactive and BRCA1 expr up inactive.
Screening COc1ccc(C(CC(=O)N2CCCC2)C(C)C)cc1 (centres undefined) returned HEK293 tox inactive, GLP1R ag inactive, GLP-1R inv ag inactive, Mito fusion yeast inactive and BRCA1 expr up inactive.
CCOc1ccc(NS(=O)(=O)c2cc(C(=O)NCC3CCCO3)ccc2Cl)cc1 (centres undefined) was read as HEK293 tox inactive, GLP1R ag inactive, GLP-1R inv ag inconclusive, Mito fusion yeast inactive and BRCA1 expr up inactive.
Screening N#Cc1ccccc1N/C=C/C(=O)c1ccc(Cl)cc1 returned HEK293 tox inactive, GLP1R ag inactive, GLP-1R inv ag 6.3µM and BRCA1 expr up inconclusive.
Cc1ccc(NC(=O)c2ccc(Cl)c(NC(=O)c3cccs3)c2)cc1 was read as HEK293 tox inactive, GLP1R ag inactive, GLP-1R inv ag 10µM, Mito fusion yeast inactive and BRCA1 expr up inactive.
